# From PubChem BioAssay
# Rows were chosen to be rich in hits. Some 5.7% of all compounds tested hit in one or more screens of this group.
# KB-3-1 tox – kills parental KB-3-1 adenocarcinoma cells; KB-3-1 viability, CellTiter-Glo ATP luminescence, 72 h; Potency, µM (highest dose often 46.1 µM), most hits filed as cytotoxic; 1.4% of 400,000 active; note: potency is the fitted concentration of half-maximal effect; nearly all actives have a fitted effect of over 60% in size
#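 KB-3-1 parental drug-naive adenocarcinoma cells in DMEM/10% FBS, incubated 72 h at 37 C with pin-transferred compounds across a concentration series. Viability by CellTiter-Glo luminescence; concentration-response curves fitted after normalization.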
# Giardia killer – Giardia lamblia killing | Giardia lamblia trophozoite viability | activity change, % at 7.66 µM, hits read low | 0.15% of 340,000 active | AID 540267; in the data active = activity change below about -80%; inconclusive = between about -30% and that limit;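 note: parasites exposed to compound for two days anaerobically before the ATP read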
#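 Viability, read as ATP luminescence: trophozoites at 100 cells/well, compound added, 48 hrs anaerobic at 37 deg C, then 15-30 min room-temperature development before reading.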
# A549 tox – A549 cytotoxicity, counter-screen for Nrf2 inhibitors; A549 ARE-Fluc cells, CellTiter-Fluor viability, 18-24 h; Potency, µM (highest dose often 46 µM), for the others: at the top dose activity change, negative = cytotoxicity, usual class: inhibitors; 0.16% of 390,000 active; note: potency is the fitted concentration of half-maximal effect
#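 A549 ARE_Fluc cells in 5% FBS OPTI-MEM were exposed to compounds in concentration-response for 18-24 h at 37 deg C. Viability was read by CellTiter-Fluor fluorescence (Ex 405/Em 525) after 30 min, before the luciferase read.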
# Nrf2 block – Nrf2 pathway inhibition; Potency, µM (titrated, usually from 46 µM), inactives show top-dose activity change, negative = inhibition, most hits filed as inhibitors; AID 504444; 2.1% of 360,000 active; A549 ARE-Fluc reporter, luciferase luminescence, 18-24 h; note: potency is the fitted concentration of half-maximal effect; nearly all actives have a fitted effect of over 60% in size
#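 Two sequential reads on A549 ARE_Fluc cells exposed to compound for 18-24 h: a CellTiter-Fluor fluorescence read for viability, then a luciferase luminescence read for Nrf2/ARE activity.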
# PI4K2A inh – blocks human PI4K2A kinase activity. Q9BTU6. purified PI4K2A, ADP-Glo luminescence, 1 h; hits give low values. activity change, negative = inhibition, % at 76.9 µM. 0.13% of 420,000 active. AID 1346378; in the data active = activity change below about -50%; inconclusive = mostly about -30% to -49%;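 note: -100% = wells without enzyme as full effect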
# Target sequence (Q9BTU6 whole entry, looked up): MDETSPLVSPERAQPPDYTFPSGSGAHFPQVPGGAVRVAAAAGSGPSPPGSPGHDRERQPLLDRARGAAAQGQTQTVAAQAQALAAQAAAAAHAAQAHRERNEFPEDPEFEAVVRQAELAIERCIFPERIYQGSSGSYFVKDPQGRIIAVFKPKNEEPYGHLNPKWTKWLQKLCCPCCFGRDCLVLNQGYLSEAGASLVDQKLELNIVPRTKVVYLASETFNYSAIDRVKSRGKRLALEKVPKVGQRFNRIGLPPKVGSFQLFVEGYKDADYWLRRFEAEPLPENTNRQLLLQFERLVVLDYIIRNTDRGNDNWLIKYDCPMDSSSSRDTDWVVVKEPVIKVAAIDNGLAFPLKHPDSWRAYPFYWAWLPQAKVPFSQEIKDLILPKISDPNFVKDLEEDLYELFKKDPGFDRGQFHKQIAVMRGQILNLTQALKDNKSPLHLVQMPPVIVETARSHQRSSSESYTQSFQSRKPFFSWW
#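 Compounds are screened against recombinant PI4K2A using PI as substrate and ATP, the latter dispensed at 300 microM. Reactions run one hour at ambient temperature before ADP-Glo detection; full inhibition defined by wells lacking enzyme.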
# KB-V1 cytotox – kills drug-selected multidrug resistant KB-V1 cells. KB-V1 MDR cells viability, CellTiter-Glo, 72 h. Potency, µM (highest dose often 46.1 µM), most hits filed as cytotoxic. 3.4% of 400,000 active; note: potency is the fitted concentration of half-maximal effect; nearly all actives have a fitted effect of over 60% in size
#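 In this primary screen, KB-V1 cells overexpressing P-gp are incubated with library compounds (lowest to highest concentration) for 72 h at 37 degrees C before a luminescent ATP viability read.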
# Active calls of the source: *; i = inactive; ? = inconclusive; . = no result shown; ! = a repeat was not active; [ ] = dose if it differs, or a comment. Unless noted, calls come from the whole dose curve; as a rule, active = well fitted curve in the direction sought with a large enough effect; inconclusive = small, poorly fitted or top-dose-only effect, or another doubt; inactive = no such curve, though single readings can be large; an effect the other way counts as inactive or inconclusive. Unless noted, % is set by controls: 0 for no effect and ±100 for the full control effect.
SMILES,KB-3-1 tox,Giardia killer,A549 tox,Nrf2 block,PI4K2A inh,KB-V1 cytotox
S=C(NC1CCCC1)N1CCN(c2ccccn2)CC1,i,-22,13%,0%,1,21µM*
COC(=O)c1ccccc1NC(=O)Nc1cccc(C)n1,?,-13,-2%,20%,2,i
O=C(Cn1nc(C(F)(F)F)c2c1CCC2)N1CCN(c2ccccc2)CC1,i,2,-14%,-10%,8,16µM*
CC(Oc1cccnc1[N+](=O)[O-])C(=O)Nc1cccc(Cl)c1 (configuration not stated),i,-87*,-1%,-2%,0,i
CCn1c(=O)[nH]c2cc(C(=O)Nc3cc(C)cc(C)c3)ccc2c1=O,i,7,11%,16µM*,-2,i
O=C(c1ccccc1)n1nc(-c2ccco2)nc1NCc1cccs1,i,.,-6%,5%,5,i
O=C(OC12CCCN(C1)/C(=C/c1cccc(Cl)c1)C2)c1ccno1 (configuration not stated),.,.,.,.,3,.
CCCNC(=O)Cn1c(SCc2ccccc2C)nc2ccncc21,?,-24,-2%,14%,.,?
COc1ccc(C(=O)Nc2ccc(NC(=O)c3cccs3)c(OC)c2)cc1Cl,i,-21,-17%,9.2µM*,0,i
O=C(O)CCSc1nnc(-c2ccc3c(c2)OCO3)o1,i,1,6%,8.2µM*,17,i
O=C(NCCN1CCC(Cc2ccccc2)CC1)C1CCCN(S(=O)(=O)c2ccccc2[N+](=O)[O-])C1 (configuration not stated),.,.,.,.,-3,.
CCn1c(COc2ccccc2C)nnc1SCC(=O)OC,i,3,-2%,8%,1,i
COc1ccccc1N(CC(O)COc1ccccc1)S(=O)(=O)c1ccccc1 (configuration not stated),i,-12,-2%,0%,1,13µM*
CN(c1ccccc1)c1ccc(/C=C(\C#N)c2nnc3n2CCCCC3)cc1[N+](=O)[O-],?,-11,-1%,?,4,10µM*
Nc1nc(O)c(N=Nc2ccc(S(N)(=O)=O)cc2)c(=O)[nH]1,i,-1,-16%,3%,4,?
O=C(C1CCCN(c2ncnc3c2nc2n3CCCCC2)C1)N1CCN(c2cccc(Cl)c2)CC1 (configuration not stated),?,-6,2%,4%,4,23µM*
c1ccc(CNc2ncnc3c2cnn3-c2ccccc2)cc1,5.2µM*,11,-23%,-9%,2,2.6µM*
Cc1ccc(Cn2nnnc2CN2CCC(NC(=O)c3ccc(Br)cc3)CC2)cc1,i,-12,-17%,.,2,18µM*
CN1/C(=C\C=C2/SC(=S)N(CC(=O)O)C2=O)C(C)(C)c2ccccc21,i,18,9.2µM*,4.1µM*,-19,i
N#C/C(=C1\SCC(c2ccccc2Cl)S1)n1ccnc1 (configuration not stated),.,.,.,.,-3,.
O=C(Nc1ccn(Cc2ccccc2F)n1)c1ccc(COc2cccc(Br)c2)cc1,?,18,-14%,?,-13,i
COC(=O)/C=C/c1ccccc1S(=O)(=O)NC(C)C,i,.,.,.,.,i
Cc1ccc(C2=NOC(C)(c3nnc(-c4ccncc4)o3)C2)cc1 (configuration not stated),i,-4,2%,3%,-1,?
CC(C)C(NC(=O)c1ccccc1)C(=O)OCC(=O)N1CCCCC1 (configuration not stated),i,-3,9%,6%,-3,i
CCCCCCN1C2=NCCCN2c2ccccc21,i,-24,3%,-11%,-3,i
SMILES,KB-3-1 tox,Giardia killer,A549 tox,Nrf2 block,PI4K2A inh,KB-V1 cytotox
Cc1noc(C)c1-c1ccc2ncnc(NCc3ccc(C(F)(F)F)cc3)c2c1,.,.,3%,?,.,.
Cc1ccc(-c2csc(=Nc3cccnc3)n2CCCn2ccnc2)cc1C,16µM*,-6,-6%,18µM*,-4,7.3µM*
CCCOc1ccc(CCC(=O)N/N=C/c2ccc([N+](=O)[O-])o2)cc1,i,-88*,-4%,?,-1,?
Cc1ccc(NC(=O)C2CSC3(C)CCC(=O)N23)cc1S(=O)(=O)N1CCOCC1 (configuration not stated),i,-20,2%,-8%,-2,i
N#Cc1ccc(OCC(=O)Nc2cccc(S(=O)(=O)NC3=NCCCCC3)c2)cc1,i,-3,-12%,0%,-3,i
CNc1nc(NCc2ccco2)c2ccccc2n1,?,.,.,.,.,i
O=C(Nc1ccccc1N1CCN(C(=O)c2ccccc2)CC1)c1cc(Br)ccc1Cl,?,33,-8%,?,1,23µM*
Cc1cccc(NC(=O)C2CCN(c3nnc(-n4cccc4)s3)CC2)c1C,.,.,.,.,-8,.
CCc1ccc(NC(=O)C2=CC(c3cccs3)=NS(=O)(=O)N2C)cc1,?,5,-16%,16µM*!,-7,i
CCOc1ncccc1C(=O)NCc1cccc(OC)c1,i,8,1%,-4%,6,?
O=C(COc1ccc(Cl)cc1)NNC(=O)c1ccccn1,?,1,-9%,?,-21,i
O=c1cc(-c2ccccc2[N+](=O)[O-])oc2ccccc12,i,4,-19%,-4%,-2,15µM*
COc1ccc(N2CCN(C(=O)c3csc4ccccc34)CC2)cc1,i,-16,-7%,-22%,3,21µM*
CC(=O)c1cc2c(s1)c1cnn(Cc3ccccc3F)c(=O)c1n2C,.,.,9%,7%,.,.
O=C(COC(=O)c1ccc(S(=O)(=O)N2CCCC2)cc1)Nc1cccnc1Cl,i,-6,9%,-9%,-1,i
O=C1c2ccccc2CCCC12N=NCC2c1cccc2ccccc12 (configuration not stated),i,-21,-4%,16µM*,1,?
CCCCn1c(N)c(N(CCC(C)C)C(=O)COC(=O)c2ccc([N+](=O)[O-])s2)c(=O)[nH]c1=O,i,8,-18%,23µM*,-8,i
Cc1ccsc1/C=C1\CCc2ccccc2C1=O,i,?,-7%,?,-75*,i
CCCCCCOC(=O)C[N+](C)(C)CCOC1CC2CCC1(C)C2(C)C (configuration not stated),i,22,1%,-14%,2,i
OC[C@@H](O)[C@H](O)[C@H](O)[C@@H](O)CO,.,.,.,.,0,.
Cc1nc2c(C)cccn2c1C(=O)c1ccccc1,?,7,-6%,-26%,-5,26µM*
